# “And” between values parts separate entries of the source, which are not always exact repeats. Equal values may be shown once. Results filed as inconclusive are left out. For some of these results: Measured potencies and affinities stand elsewhere. The source made the active and inactive calls.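 How the source made its calls, unless noted: active means compounds killing one labelled cell type while sparing the other, by normalised counts and ratio limits, not self-fluorescent; inactive means the rest.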
# Experiments:
# [1] = viability loss in pontine glioma line – cell-based, SU-DIPG-XVII, MIPE5.0, CellTiter-Glo, qHTS, dose response (AID 1347060; cut-off not given, nearly all actives have AC50 up to about 26 µM); settings: CellTiter-Glo ATP luminescence
# [2] = viability loss in pontine glioma line – cell-based, JHH-DIPG-1, MIPE4.0, CellTiter-Glo, qHTS, dose response (AID 1347062; cut-off not given, nearly all actives have AC50 up to about 27 µM); settings: JHH-DIPG-1 viability, CellTiter-Glo ATP luminescence
# [3] = viability loss in pontine glioma line – cell-based, SU-DIPG-XIII, MIPE5.0, CellTiter-Glo, qHTS, dose response (AID 1347064; cut-off not given, nearly all actives have AC50 up to about 23 µM); settings: CellTiter-Glo ATP luminescence
# [4] = viability loss in pontine glioma line – cell-based, SU-DIPG-XXV, MIPE5.0, CellTiter-Glo, qHTS, dose response (AID 1347065; cut-off not given, nearly all actives have AC50 up to about 26 µM;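 further: cells exposed to compound for 48 hours before ATP readout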); settings: CellTiter-Glo ATP luminescence
# [5] = growth inhibition of DIPG cells – cell-based, MIPE4.0 library, CellTiter-Glo luminescence, qHTS (AID 1347066; cut-off not given, nearly all actives have AC50 up to about 30 µM;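 further: cells exposed to compound for 48 hours before readout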); settings: SU-DIPG-VI viability, CellTiter-Glo ATP luminescence
# [6] = JHH-DIPG-1 glioma cell viability, MIPE5.0 library, CellTiter-Glo luminescence, qHTS (AID 1347067; cut-off not given, nearly all actives have AC50 up to about 26 µM;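 further: cells exposed to compound for 48 hours before readout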); settings: JHH-DIPG-1 glioma viability, CellTiter-Glo ATP luminescence
# [7] = target: NAD(+) hydrolase SARM1 (Homo sapiens) (UniProt Q6SZW1); test: blocking NAD cleavage by SARM1 SAM-TIR – cell lysate, NAD-Glo luminescence (AID 1508614;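 active means compound whose remaining NAD level is above about 45 nM, limit read from the data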); settings: SAM-TIR HEK293T lysate NADase, at 1 µM, stronger effect = higher value
# Chain of NAD(+) hydrolase SARM1 (Homo sapiens) (Q6SZW1 whole entry, looked up): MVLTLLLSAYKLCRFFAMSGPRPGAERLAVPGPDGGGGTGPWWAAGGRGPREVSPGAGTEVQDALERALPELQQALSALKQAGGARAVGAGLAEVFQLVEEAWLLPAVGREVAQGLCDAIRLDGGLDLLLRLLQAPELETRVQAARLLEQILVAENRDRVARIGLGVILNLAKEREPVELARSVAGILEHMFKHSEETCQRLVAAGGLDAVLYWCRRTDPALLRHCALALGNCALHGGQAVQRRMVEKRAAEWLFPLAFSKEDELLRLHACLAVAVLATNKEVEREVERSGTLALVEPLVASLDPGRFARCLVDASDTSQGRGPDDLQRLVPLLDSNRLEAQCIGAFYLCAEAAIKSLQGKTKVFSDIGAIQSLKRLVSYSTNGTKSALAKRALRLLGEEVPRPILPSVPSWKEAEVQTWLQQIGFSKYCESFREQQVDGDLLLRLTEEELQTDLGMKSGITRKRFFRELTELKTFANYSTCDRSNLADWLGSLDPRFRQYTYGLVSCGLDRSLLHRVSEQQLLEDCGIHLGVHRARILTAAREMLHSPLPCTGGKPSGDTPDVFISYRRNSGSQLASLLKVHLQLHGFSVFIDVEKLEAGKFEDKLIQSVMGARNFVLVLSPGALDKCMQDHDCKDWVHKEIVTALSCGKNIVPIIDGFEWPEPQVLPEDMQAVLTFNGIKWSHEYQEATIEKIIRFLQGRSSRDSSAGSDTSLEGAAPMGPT
# [8] = galactose survival enhancers in mitochondrial complex I cybrids – cell-based, galactose medium, ATP luminescence, primary screen (AID 1645843;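 active means z-score of at least 1.8 in each of two replicates, scored against plate mean and spread of sample wells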;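 further: positive z means more ATP and so rescue of galactose-driven cybrid death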); settings: complex I mutant cybrid cells, 72 h, stronger effect = higher value
# [9] = EMT-state selective cytotoxicity in co-culture – imaging, PC-3E GFP, TEM4-18 mCherry, primary screen (AID 1345086); settings: PC-3E GFP / TEM4-18 mCherry co-culture, imaging cell counts, at 1 µM; for red/green cell ratio (normalised): actives lie on both sides;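 on all read-outs here: cells exposed to compound for 72 h before imaging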;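 on red/green cell ratio (normalised): normalised mesenchymal count divided by normalised epithelial count so high means epithelial killing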
# [10] = test system: Aerobactin synthetase IucA (Klebsiella pneumoniae hvKP1); test: IucA enzyme inhibition, primary screen, biochemical, Spectrum library (AID 1346200; call rule not given here;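 further: 100% = wells without compound and 0% = wells lacking enzyme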); settings: malachite green pyrophosphate, A620, at 8 µM, stronger effect = lower value
# [11] = target: Mitogen-activated protein kinase 7 (Homo sapiens) (UniProt Q13164); test: Gal4-ERK5 driven luciferase induction – cell-based, HTS, primary screen (AID 1508626;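 active means luciferase signal above three times the same-plate solvent-only control wells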;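 further: luciferase driven by Gal4-ERK5 fusion binding five Gal4 sites before minimal TATA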); settings: HeLa Gal4-ERK5 transactivation, 18 h, at 5 µM, stronger effect = higher value
# Chain of Mitogen-activated protein kinase 7 (Homo sapiens) (Q13164 whole entry, looked up, the tested form may be a part): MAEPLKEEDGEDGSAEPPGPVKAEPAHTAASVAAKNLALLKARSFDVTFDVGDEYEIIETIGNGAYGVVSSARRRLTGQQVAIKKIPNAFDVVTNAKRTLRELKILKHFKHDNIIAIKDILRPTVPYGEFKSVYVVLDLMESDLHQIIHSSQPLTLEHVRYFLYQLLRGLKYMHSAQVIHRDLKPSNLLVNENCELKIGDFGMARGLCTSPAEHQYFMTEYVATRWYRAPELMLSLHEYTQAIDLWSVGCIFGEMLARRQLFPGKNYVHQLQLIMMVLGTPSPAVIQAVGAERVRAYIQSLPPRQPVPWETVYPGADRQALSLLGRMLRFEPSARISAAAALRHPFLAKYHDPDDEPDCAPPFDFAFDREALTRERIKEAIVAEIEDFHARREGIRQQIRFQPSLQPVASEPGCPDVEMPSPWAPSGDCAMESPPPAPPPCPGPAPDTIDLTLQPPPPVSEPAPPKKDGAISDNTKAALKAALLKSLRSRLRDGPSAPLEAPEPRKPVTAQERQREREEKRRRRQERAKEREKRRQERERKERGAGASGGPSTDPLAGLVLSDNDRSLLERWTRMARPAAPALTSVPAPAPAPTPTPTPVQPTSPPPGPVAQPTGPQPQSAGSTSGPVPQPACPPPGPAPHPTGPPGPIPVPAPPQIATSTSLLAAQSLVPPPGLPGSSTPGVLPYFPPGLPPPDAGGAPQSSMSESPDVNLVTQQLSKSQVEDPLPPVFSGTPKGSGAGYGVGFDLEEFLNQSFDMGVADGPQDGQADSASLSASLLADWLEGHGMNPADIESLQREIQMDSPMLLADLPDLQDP
# [12] = viability loss with induced miR-34 in A549 – imaging, A549 dox-inducible miR-34, nuclei and caspase counts, primary screen (AID 1347080;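 active means compounds whose cell count with miR-34 switched on is under 0.7 times the count with it off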); settings: A549 miR-34 inducible, Hoechst nuclei count, 48 h
# [13] = blockers of polyQ-driven CASP3 activation – cell-based (AID 1583); settings: polyglutamine-induced caspase-3 activation, cell assay; stronger effect = higher value;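 tested at 10 µM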
# [14] = yeast 75Q aggregation reduction – 75Q-TubU reporter (AID 1593); settings: Yeast 75Q polyglutamine aggregation reporter
# [15] = blockers of cytochrome c efflux from mitochondria – biochemical, purified mitochondria (AID 1603); settings: stronger effect = lower value;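 further: mouse liver mitochondria challenged with calcium chloride; signal normalized to the plate average as 100%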
# [16] = polyglutamine aggregate formation blockers (AID 1604); settings: polyglutamine-induced protein aggregation inhibition assay; stronger effect = higher value; tested at 2.5 µM
# [17] = glutamate transport activators, MN-1 cells, MN-1 cell line (AID 1612); settings: MN-1 motor neuron cells, stronger effect = higher value;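 further: tested at 1 µM final; 0% = mean of DMSO vehicle wells on each plate; positive means more glutamate uptake than control and negative means less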
# [18] = GFP-Q80 aggregate reduction, neuronal-like cells, cell-based, NGF-treated PC12, GFPQ80 (AID 1614); settings: PC12 NGF-treated GFP-polyQ80 inclusion reduction;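 further: lower means fewer inclusions and 0 means no inclusions at all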
# [19] = 75Q-TubH aggregate inhibition, S. cerevisiae, yeast (AID 1616); settings: S. cerevisiae 75Q-TubH polyglutamine aggregation suppression; stronger effect = higher value
# [20] = P. berghei load reduction in hepatocytes – cell-based, HepG2, luciferase luminescence, HepG2 viability, primary screen (AID 624349; in the data active means parasite load remaining mostly below about 12%, no sharp cut-off; inactive means mostly above about 10%;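 further: 100% = mean of DMSO negative control wells on the same plate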); settings: P. berghei liver stage in HepG2, luciferase luminescence, concentration not given here; parasite load remaining: stronger effect = lower value; viability: measured here: HepG2 viability without parasites
# [21] = MELAS cybrid and Rieske KO viability enhancers – cell-based, MELAS cybrids, Rieske KO mouse fibroblasts, CellTiter-Glo, primary screen (AID 1508586;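 active means mean z-score across replicates of 1.96 or higher in either the MELAS or the Rieske mutant cell line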;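 further: z relative to plate mean and SD of compound and empty wells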); settings: low glucose
# [22] = compounds altering viability of human ES cells (AID 493140; call rule not given here;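 further: cells exposed to compounds for four days before counting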); settings: human embryonic stem cell survival screen; stronger effect = higher value
# [23] = restoration of touch response, mutant HTT neurons – whole organism, C. elegans mechanosensory neurons, N-terminal huntingtin (AID 1599); settings: C. elegans polyQ-huntingtin mechanosensory neurons, stronger effect = higher value
# [24] = measured here: epithelial PC-3E GFP cell survival
# [25] = measured here: mesenchymal TEM4-18 mCherry cell survival
# [26] = measured here: relative caspase fold change +Dox/-Dox
# [27] = measured here: total cells with miR-34 induction, stronger effect = lower value
# [28] = measured here: total cells without miR-34 induction
compound,measurement,setting,value
C#CC1(O)CCC2C3CCC4=CC(=O)CCC4(C)C3CCC21C (centres undefined),outcome,[1],inactive
same,outcome,[2],inactive
same,outcome,[3],inactive
same,outcome,[4],inactive
same,outcome,[5],inactive
N#CC(O[C@@H]1O[C@H](CO[C@@H]2O[C@H](CO)[C@@H](O)[C@H](O)[C@H]2O)[C@@H](O)[C@H](O)[C@H]1O)c1ccccc1 (some centres undefined),outcome,[3],inactive
same,outcome,[6],inactive
CNC(C)[C@H](O)c1ccccc1 (some centres undefined),remaining NAD,[7],10 nM (inactive)
C[C@]12CCC(=O)C=C1C=CC1C2CC[C@@]2(C)C1CC[C@@]2(O)CCC(=O)O (some centres undefined),remaining NAD,[7],10 nM (inactive)
C=C1CC2C(CC[C@]3(C)C(=O)CCC23)[C@@]2(C)C=CC(=O)C=C12 (some centres undefined),z-score,[8],-1.42 (inactive)
CC1(C)C2CC(=O)[C@]3(C)C(CC[C@@]4(C)[C@H](c5ccoc5)OC(=O)[C@H]5O[C@]543)[C@@]2(C)C(=O)C[C@H]1O (some centres undefined),red/green cell ratio (normalised),[9],0.94 (inactive)
same,normalised cell number,[9]; [24],1.08
same,normalised cell number,[9]; [25],1.01
same,activity remaining,[10],109% (inactive)
same,luciferase signal,[11],36 AU (inactive)
NC1=NC(=O)N2CC12 (centres undefined),red/green cell ratio (normalised),[9],0.74 (inactive)
same,normalised cell number,[9]; [24],1.2
same,normalised cell number,[9]; [25],0.88
same,fold change,[12]; stronger effect = lower value,0.901 (inactive)
same,fold change,[12]; [26],0.97
same,cell count,[12]; [27],8180
same,cell count,[12]; [28],9090
same,remaining NAD,[7],10 nM (inactive)
CC(=O)OCC1=C(C(=O)O)N2C(=O)[C@@H](NC(=O)CCCC(N)C(=O)O)C2SC1 (some centres undefined),inhibition,[13],10.9%
same,score,[14],1.28
same,cytochrome c release ratio,[15],1.12
same,inhibition of aggregation,[16],39.4%
same,glutamate uptake change,[17],3.72%
same,inclusion score,[18],2
same,aggregation suppression score,[19],1.03
same,parasite load remaining,[20],94.5% (inactive)
same,viability,[20],67%
same,red/green cell ratio (normalised),[9],0.94 (inactive)
same,normalised cell number,[9]; [24],1.04
same,normalised cell number,[9]; [25],0.98
same,activity remaining,[10],111% (inactive)
O=c1[nH]c(=O)n(Cl)c(=O)n1Cl,red/green cell ratio (normalised),[9],1.21 (inactive)
same,normalised cell number,[9]; [24],0.87
same,normalised cell number,[9]; [25],1.05
same,fold change,[12]; stronger effect = lower value,0.959 (inactive)
same,fold change,[12]; [26],0.94
same,cell count,[12]; [27],8550
same,cell count,[12]; [28],8920
CC[C@H]1C2CC3[C@@H]4N(C)c5ccccc5[C@]45C[C@@H](C2C5O)N3[C@@H]1O (some centres undefined),parasite load remaining,[20],88.5% (inactive)
same,viability,[20],73.8%
same,red/green cell ratio (normalised),[9],1.03 (inactive)
same,normalised cell number,[9]; [24],0.98
same,normalised cell number,[9]; [25],1.01
same,activity remaining,[10],112% (inactive)
C#CCN(C)C(C)Cc1ccccc1 (centres undefined),parasite load remaining,[20],54.6% (inactive) and 61.7% (inactive)
same,viability,[20],101% and 170%
same,red/green cell ratio (normalised),[9],1.02 (inactive)
same,normalised cell number,[9]; [24],1.06
same,normalised cell number,[9]; [25],1.07
same,fold change,[12]; stronger effect = lower value,0.923 (inactive) and 0.946 (inactive) and 0.891 (inactive)
same,fold change,[12]; [26],2.5 and 4.7 and 1.31
same,cell count,[12]; [27],9410 and 12100 and 9880
same,cell count,[12]; [28],10200 and 12800 and 11100
same,z-score,"[21]; MELAS cybrid survival, CellTiter-Glo 48 h, stronger effect = higher value",-0.242 (inactive)
same,z-score,"[21]; Rieske KO mouse fibroblast survival, CellTiter-Glo 72 h",-0.831
same,z-score,[8],0.995 (inactive) and 0.67 (inactive)
COc1cc2c(cc1O)CC1c3c(cc(O)c(OC)c3-2)CCN1C (centres undefined),survival,[22],4.08 (inactive)
same,parasite load remaining,[20],73.5% (inactive)
same,viability,[20],80.3%
same,red/green cell ratio (normalised),[9],0.97 (inactive)
same,normalised cell number,[9]; [24],1.11
same,normalised cell number,[9]; [25],1.07
same,activity remaining,[10],119% (inactive)
CN1CC(CNC(=O)OCc2ccccc2)CC2c3cccc4c3c(cn4C)CC21 (centres undefined),inhibition,[13],-46%
same,score,[14],1.1
same,rescue above control,[23],11.5
same,cytochrome c release ratio,[15],0.97
same,inhibition of aggregation,[16],12.2%
same,glutamate uptake change,[17],5.85%
same,aggregation suppression score,[19],1.13
same,red/green cell ratio (normalised),[9],0.64 (inactive)
same,normalised cell number,[9]; [24],1.26
same,normalised cell number,[9]; [25],0.81
same,activity remaining,[10],113% (inactive)

# Source: PubChem BioAssay
